Assay outcomes as filed in PubChem BioAssay.
hERG WT inh: blocks the wildtype human KCNH2 potassium channel | U2OS, BacMam KCNH2, thallium flux FluxOr; active compounds read low | 340,000 compounds, 0.37% hits | AID 720551 | activity change, % at 1.84 µM;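 active = maximum activity change below -70%; inconclusive = maximum activity change between -70% and -50%; inactive = maximum activity change above -50%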; note: % is set by controls: 0 for no effect and ±100 for the full control effect
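U2OS cells were transduced with wild-type KCNH2 virus (2.03 x 10^8 / mL) for 4 h at room temperature, then cultured overnight at 37 C. Thallium flux was read with FluxOr dye. Rate constants were normalized to DMSO controls.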
PLK1 PBD inh: PLK1 (human) polo-box domain binding inhibition; P53350; Plk1 PBD binding of FITC phosphopeptide, fluorescence polarization; Potency, µM, without a hit: max response, negative = inhibition, hits mostly inhibitors; 360,000 compounds, 2.8% hits; note: potency is the fitted concentration of half-maximal effect; series mostly up to about 57 µM; % is set by controls: 0 for no effect and ±100 for the full control effect; nearly all actives have a fitted effect of over 65% in size
KCNH2 3.1 block: KCNH2 3.1 (human) potassium channel inhibition | U2OS KCNH2 3.1, thallium flux FluxOr; active compounds read low | 340,000 compounds, 0.95% hits | activity change, % (tested at about 1.8 µM);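 active = maximum activity change below -70%; inconclusive = maximum activity change from -70% to -50%; inactive = maximum activity change above -50%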;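 note: thallium influx rate constant from kinetic fluorescence after stimulation buffer; % is set by controls: 0 for no effect and ±100 for the full control effect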
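Normalized rate constant (relative to positive and negative DMSO controls) derived from a 2 min kinetic fluorescence read after stimulation; U2OS cells expressing the 3.1 isoform via virus at 1.77 x 10^8 /mL.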
CBFb RUNX1 block: CBF-beta/RUNX1 interaction disruption | AlphaScreen CBFb-His/RUNX1-biotin binding, biochemical | Q01196+Q13951 | Potency, µM (series often up to 59.8 µM), inactives show at the top dose activity, negative = inhibition, hits mostly inhibitors | AID 1477 | 230,000 tested, under 10 active; note: % of control where 0% means no effect
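Interaction loss through any mechanism counts as activity. Pre-formed complex of His-CBF-beta and biotin-RUNX1 (30 nM apiece) is incubated with compound 15 min, then with 50 ng nickel and 50 ng streptavidin beads for 90 min before AlphaScreen detection.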
VDR inh: vitamin D3 receptor (human) inhibition. VDR-SRC2-3 peptide fluorescence polarization, 2 h. AID 504847. 400,000 compounds, 0.93% hits. Potency, µM, for the others: max response, negative = inhibition, actives largely listed as inhibitors; note: potency is the fitted concentration of half-maximal effect; % is set by controls: 0 for no effect and ±100 for the full control effect
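Fluorescence polarization assay measuring small-molecule disruption of VDR binding to the coregulator peptide SRC2-3. Compounds were pin-transferred (23 nl) into the reagent mix and incubated 2 h at room temperature before reading.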
MBNL1 CUG block: blocks human MBNL1 binding to CUG repeat RNA; AID 2675; 280,000 compounds, 0.036% hits; TR-FRET MBNL1-His/biotin-(CUG)12 binding, 665/545 ratio; Potency, µM (series often up to 57.5 µM), for inactives: at the top dose activity change, negative = inhibition, most hits filed as inhibitors; active = well fitted inhibition curve with a large enough effect in the signal ratio, with a control signal flat, not every such curve was filed as active; inconclusive = small, poorly fitted or top-dose-only effect, or effect the other way, or a change in a side signal; inactive = no such curve, though single readings can be large or run the other way; the % refers to the signal ratio; note: potency is the fitted concentration of half-maximal effect; % is set by controls: 0 for no effect and ±100 for the full control effect
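His-tagged MBNL1 binding to biotinylated (CUG)12 RNA was measured by TR-FRET using terbium anti-His antibody (0.055 ng/ul final) and streptavidin-XL665 (5 nM final). Compounds were titrated 92 nM to 58 uM; 60 min at room temperature.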
* = called active by the depositor; i = inactive; ? = inconclusive; . = no result given; [ ] = dose if it differs, or a comment. Sampled rows, rich in hits. Any-hit rate of the full collection: about 3.8%. Unless noted, calls come from the whole dose curve; as a rule, active = well fitted curve in the direction sought with a large enough effect; inconclusive = small, poorly fitted or top-dose-only effect, or another doubt; inactive = no such curve, though single readings can be large; an effect the other way counts as inactive or inconclusive.

SMILES	hERG WT inh	PLK1 PBD inh	KCNH2 3.1 block	CBFb RUNX1 block	VDR inh	MBNL1 CUG block
COc1ccccc1/C=C\C(=O)OC[C@@H]1CCCN2CCCC[C@H]12	.	.	.	-5.2%	8.9%	.
COC1=CC(=O)C=C(OC)C1=O	15.2	5.97µM*	-19.3	-12.4%	22.4µM*	.
CC(=O)c1ccc(N2C(=NC(=O)COc3ccccc3)SC3CS(=O)(=O)CC32)cc1 (centres undefined)	-2.4	3.4%	18.8	.	5.1%	1.5%
NS(=O)(=O)c1ccc(CCNCc2cc(Br)ccc2OCc2ccccc2)cc1	-28.2	2.5%	-70.2*	-3.4%	8.1%	-3.0%
CCOC(=O)CSc1nc(-c2ccc(OC)cc2)ns1	0.0	10.6µM*	7.7	16.5%	-8.3%	2.2%
CCC(=O)N1CCc2cc(Br)cc(S(=O)(=O)N3CCCC(C(=O)Nc4cc(C)ccc4OC)C3)c21 (centres undefined)	.	.	.	.	-13.5%	.
O=C1Nc2ccccc2C1=Nc1ccc(S(=O)(=O)Nc2nccs2)cc1	-4.0	26.7µM*	10.9	5.5%	-14.1%	?
CNC(=S)NNC(=O)c1cccc(C(F)(F)F)c1	-6.3	-11.7%	-6.9	10.7%	-1.9%	0.3%
CCOc1ccc(/C=C2\SC(=S)N(N3C(=O)C4CC4C3=O)C2=O)cc1 (centres undefined)	-5.7	-1.3%	-99.0*	-29.8%	-27.6%	20.4%
CC(C)NC(=O)COC(=O)CNC(=O)c1cc(Cl)cc([N+](=O)[O-])c1	7.3	29.9µM*	-0.1	-0.8%	-21.6%	?
Cc1c(C)c2c(c(C)c1O)CCC(C)(COc1ccc(Cc3sc(=O)[nH]c3O)cc1)O2 (centres undefined)	.	.	.	-15.2%	-10.3%	.
CCOc1ccccc1N(CC)C(=O)c1cc2c(=O)[nH]c3ccc(C)cc3c2s1	.	.	.	.	-8.5%	.
Cc1ccc(C)c(NC(=O)CSc2nc3nc(-c4cccs4)cc(C(F)(F)F)c3c(=O)[nH]2)c1	4.3	21.2µM*	19.2	4.1%	-11.0%	25.6%
Cc1[nH]n(-c2ccccc2)c(=O)c1/C=N/c1nn[nH]n1	-3.9	23.8µM*	16.0	-6.3%	-18.5%	-21.8%
CC(C)C1=Nc2cccc3cccc(c23)N1	11.1	9.47µM*	6.3	-4.5%	5.3%	22.5%
COc1cc(OC)c(CN2CCC(CO)(CCOc3ccccc3)CC2)c(OC)c1	-104.8*	-9.2%	.	3.7%	-6.3%	-1.7%
CC(C(=O)Nc1ccc(C(=O)O)c(O)c1)N1C(=O)/C(=C\c2ccco2)SC1=S (centres undefined)	12.1	9.47µM*	4.6	.	-9.8%	?
Cn1c(SCC(=O)Nc2ccccc2Oc2ccccc2)nnc1C1CC1	-110.0*	-7.3%	0.5	.	4.1%	.
COc1ccccc1Nc1ccc2c(O)cc(S(=O)(=O)O)cc2c1	-1.0	10.6µM*	4.8	.	?	.
COc1ccc(S(=O)(=O)N(CC(=O)Nc2cccc(C(F)(F)F)c2)c2ccc(C)cc2)cc1	.	.	.	.	-7.9%	.
CC(C)Cc1ccc(CC(=O)O)cc1	.	.	.	.	-4.8%	.
COc1ccccc1CNC(=O)CCCCn1c(=O)c2ccccc2n(CC(=O)Nc2cccc(Cl)c2)c1=O	.	.	.	.	-11.3%	.
O=C(N/N=C1/CC2C=CCC12)c1cccs1 (centres undefined)	-2.8	-0.3%	3.3	.	16.5%	-5.7%
Cc1ccc(Sc2c(C)nn(C(C)(C)C)c2OC(=O)C(C)(C)C)cc1	.	.	.	.	-14.5%	.
CCCn1c(SCC(=O)NCc2ccc(C)cc2)n[nH]c1=O	3.5	0.0%	0.1	1.4%	19.8%	-6.5%
SMILES	hERG WT inh	PLK1 PBD inh	KCNH2 3.1 block	CBFb RUNX1 block	VDR inh	MBNL1 CUG block
Cc1cc(C)c2nc(N(CCCN(C)C)C(=O)c3ccc4c(c3)OCCO4)sc2c1	-8.1	-12.6%	-86.0*	.	3.6%	.
Clc1cccc(N/N=C/c2ccncc2)c1	-1.3	-14.0%	-9.7	-0.3%	7.6%	.
COc1ccc(C(=O)c2cn(CC(=O)Nc3ccc4c(c3)OCO4)c3ccc(OC)cc3c2=O)cc1	.	.	.	.	13.7%	.
CN(C)c1ccc(-c2nc3cnccn3c2Nc2cccc(C(F)(F)F)c2)cc1	.	.	.	.	9.0%	.
OCC1(CCOc2ccccc2)CCN(Cc2cc(Cl)ccc2O)CC1	5.0	-0.2%	4.4	.	-22.1%	-10.6%
O=C(Cn1cc(COc2cc(F)cc(F)c2)nn1)c1ccc(O)cc1	-15.6	-8.3%	-5.2	.	-8.7%	.
CCOC(=O)N1CCN(C(=O)c2ccc3c(c2)NC(=O)/C(=C\c2ccc(OC)c(OC)c2)S3)CC1	-28.7	7.1%	3.9	.	?	?
O=C(c1ccc2c(c1)OCCCO2)N1CCCCC1	-2.3	1.7%	-108.8*	0.1%	1.9%	-20.4%
CCCSc1nc(O)c(C(c2ccc(OC)c(O)c2)c2c(O)nc(SCCC)n(C)c2=O)c(=O)n1C	-8.8	9.47µM*	7.7	9.4%	35.5µM*	.
CS(=O)(=O)N(CC(=O)NC1CCCCC1)Cc1ccc(F)cc1	-0.2	-15.8%	22.7	11.6%	2.1%	-1.3%
Cc1ccc(C2=Nc3ccccc3N(C(=O)c3ccccc3)C(C)C2)cc1 (centres undefined)	0.0	29.9µM*	7.1	3.4%	-1.5%	5.7%[11.5 µM]
COCCN1C(=O)N(c2cccc(OC)c2)C(=O)C1CC(=O)Nc1ccc(OC)cc1 (centres undefined)	-0.2	-3.4%	-8.3	.	-14.1%	-8.8%
CCOc1ccc(C(=O)Nc2ccc(-c3nc4ccccc4[nH]3)cc2)cc1[N+](=O)[O-]	-18.6	4.1%	-70.6*	?	-3.7%	.
COc1cc(OC)c2c(C)c(CC(=O)N3CCCCC3)c(=O)oc2c1	.	.	.	.	6.5%	.
CCOc1c(Cl)cc(CNc2ccc3[nH]c(=O)[nH]c3c2)cc1OC	.	.	.	.	6.4%	.
CN(C)CC1CCC/C(=C\c2ccc(OC(=O)/C=C/c3ccc(Cl)c(Cl)c3)cc2)C1=O (centres undefined)	8.5	-18.6%	0.9	.	?	.
COc1ccc2nc(C)cc(Nc3ccc(Cl)c(Cl)c3)c2c1	.	.	.	.	16.3%	.
CCCCn1nnnc1SCC(=O)NC1CCCCC1	-122.7*	-10.6%	-7.6	.	-17.5%	0.3%
O=C(NCCC(=O)N1CCN(c2cccc(Cl)c2)CC1)c1ccc(Br)cc1	8.0	1.1%	-75.3*	.	-1.6%	.
COc1cc(C(=S)N2CCN(c3cccc(Cl)c3)CC2)ccc1O	-0.6	4.74µM*	-7.8	-17.5%	39.8µM*	-2.9%
Cc1cc(C)cc(NC(=O)NNC(=O)c2cc3occc3[nH]2)c1	-46.5	-0.6%	-8.5	.	-0.7%	-4.3%
CCOc1ccccc1NC(=O)CCS(=O)(=O)c1ccc(Br)cc1	10.5	29.9µM*	-8.0	.	-12.2%	-5.7%
COc1ccc(OC)c2c(=S)c3ccccc3[nH]c12	.	.	.	-18.0%[21.7 µM]	4.47µM*	.
Cc1ccc(OC(C)C(=O)N2CCN(c3ccccn3)CC2)cc1 (centres undefined)	0.5	26.7µM*	4.4	.	-24.1%	.
CCOC(=O)c1ccc(NC(=O)CC2C(=O)N(c3cccc(OC)c3)C(=O)N2Cc2cccnc2)cc1 (centres undefined)	.	.	.	.	-3.8%	.
